ALDH1A1 inh – inhibitors of human aldehyde dehydrogenase 1A1 | Purified ALDH1A1, NADH fluorescence, propionaldehyde substrate | hit rate 7.3% among 220,000 | Potency, µM (titrated, usually from 75.3 µM), without a hit: at the highest dose activity, negative = inhibition, usual class: inhibitors;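 further: potency means the concentration at half of the fitted maximal effect; plate controls were no enzyme wells and a reference inhibitor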
Target sequence (P00352 whole entry, looked up): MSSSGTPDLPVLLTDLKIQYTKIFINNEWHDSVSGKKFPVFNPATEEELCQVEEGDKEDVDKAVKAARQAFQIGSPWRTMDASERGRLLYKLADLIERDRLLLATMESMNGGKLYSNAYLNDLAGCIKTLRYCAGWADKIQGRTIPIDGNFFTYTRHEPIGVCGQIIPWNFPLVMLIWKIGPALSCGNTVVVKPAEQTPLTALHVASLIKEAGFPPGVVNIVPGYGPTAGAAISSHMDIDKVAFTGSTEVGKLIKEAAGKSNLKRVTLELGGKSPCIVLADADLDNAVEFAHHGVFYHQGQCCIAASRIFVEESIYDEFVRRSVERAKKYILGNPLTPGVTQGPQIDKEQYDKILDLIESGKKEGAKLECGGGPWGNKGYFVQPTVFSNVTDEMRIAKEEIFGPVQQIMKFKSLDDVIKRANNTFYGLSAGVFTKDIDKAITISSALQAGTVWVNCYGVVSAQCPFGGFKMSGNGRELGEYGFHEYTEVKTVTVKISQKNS
HPGD inh – HPGD (human) dehydrogenase inhibition; purified HPGD, NADH fluorescence kinetic, PGE2 substrate; Potency, µM, for inactives: top-dose activity change, negative = inhibition, hits mostly inhibitors; P15428; hit rate 4.3% among 150,000; further: potency means the concentration at half of the fitted maximal effect
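NADH formation kinetics: reaction with 30 uM PGE2 and 1 mM NAD+ (final), 20 nM enzyme, Tris-HCl pH 8 with Tween 20, after 15 min compound preincubation at room temperature. Fluorescence change, last versus first of five reads.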
PNC inhibitor – perinucleolar compartment assembly inhibition. PC3M PTB-GFP, PNC prevalence imaging, 16 h; active compounds read low. activity change (PNC), negative = inhibition, % at 10 µM. hit rate 3.1% among 140,000. AID 2417;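 active means readout at or below -70, meaning at least 70% loss of cells showing the perinucleolar compartment, a nuclear body marking cancer cells; inconclusive means readout between -30 and a set limit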;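 further: plate controls were DMSO wells for no effect and camptothecin positive control wells for full effect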
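Read-out is percentage of cells bearing a perinucleolar compartment, from automated 20x imaging of fixed, Hoechst-stained PC3M PTB-GFP cells. Cells were seeded 4 h, then exposed 16 h to compound (23 nl of library stock) in duplicate plates.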
Numbers without * were called inactive; ? = inconclusive; . = not tested or not shown; [ ] = remark or other dose. A selection: hits, their analogues and other compounds. The true share with any hit is near 11%. Unless noted, the call rests on the fitted dose curve; in most records, active means well fitted inhibition curve with a large enough effect (not every such curve was filed as active); inconclusive means small, poorly fitted or top-dose-only effect, or another doubt; inactive means no such curve, though single readings can be large or run the other way. Unless noted, on the % scale 0 is the no-effect control and ±100 the full control effect.

SMILES	ALDH1A1 inh	HPGD inh	PNC inhibitor
Cc1c(Nc2ncccc2C(=O)O)cccc1C(F)(F)F	-1%	-13%	.
CC(=O)OC[C@@H]1O[C@@H](O/N=C2/C[C@@H](O)[C@@H](O)[C@@H]3[C@@H]4C(=O)N([C@@H](C)c5ccccc5)C(=O)[C@H]4CC[C@@H]23)[C@H](OC(C)=O)[C@H](OC(C)=O)[C@@H]1OC(C)=O	4%[13.5 µM]	.	.
Cc1nn(C(=O)c2ccco2)c(C)c1Br	?	-6%	?
COC1C(O)CC(=O)OC(C)C/C=C/C=C/[C@@H](OC2CCC(N(C)C)C(C)O2)C(C)C[C@@H](CC=O)[C@@H]1O[C@H]1OC(C)[C@H](O[C@@H]2C[C@@](C)(O)C(O)C(C)O2)C(N(C)C)C1O (stereo partly specified)	7%	-6%	.
Cc1ccc(C)c(S(=O)(=O)N2CCN(C(C(=O)Nc3ccc(F)cc3)c3ccccc3)CC2)c1 (stereo unspecified)	11µM*	-13%	6
O=c1c2cnn(-c3ccccc3)c2nnn1Cc1ccccn1	?	-17%	?
O=C(OCc1ccccc1)C1CCCN1C(=O)c1ccccc1[N+](=O)[O-] (stereo unspecified)	?	-10%	10
COc1ccc(-n2c(Cc3cccn3C)nnc2SCC(=O)NCCc2ccccc2)cc1	-11%	-11%	11
CC(C)COc1ccc2[nH]c3c(c2c1)CCCC3=O	?	-16%	40
CCC(c1nnc(SCC(=O)Nc2nnc(-c3ccccc3)o2)n1Cc1ccccc1)N(C)C (stereo unspecified)	1%	-16%	57
O=C(COS(=O)c1ccccc1)Nc1cc(Cl)ccc1N1CCOCC1 (stereo unspecified)	1.3µM*	.	.
Cc1ccc(CC(Cc2nc3ccccc3[nH]2)c2nc3ccccc3[nH]2)cc1 (stereo unspecified)	5%	-12%	.
CCc1ccc2c(c1)/C(=N/OC)C(=O)N2	12%	-11%	?
Clc1cccc(-c2cc3nc4c(c(N5CCN(c6cnccn6)CC5)n3n2)CCCC4)c1	?	?	-100*
COc1cc(NC(=O)c2ccccc2Cl)ccc1NC(=O)c1cccs1	2%	.	.
O=C(C[C@@H](c1ccccc1)N1CCCCC1)c1ccccc1	14%[13.5 µM]	?	.
CCOC(=O)c1ccc(Oc2ccc(C(F)(F)F)cn2)cc1	7%	.	.
COC(=O)c1ccccc1NC(=S)NC(=O)COc1ccc(C(C)C)cc1	18µM*	-14%	-23
O=C(Cc1c(Cl)cccc1Cl)NC1=NCCS1	4%	.	.
Cc1ccccc1S(=O)(=O)c1cc(C#N)c(=O)[nH]c1N	-7%	.	.
COC(=O)c1cc(CSc2nnc(-c3ccccc3)c(-c3ccccc3)n2)oc1C	16µM*	?	5
CC1(C(=O)N(c2ccccc2)C(C(=O)NC2CCCC2)c2ccccn2)CC(=O)N=C2C=CC=CN21 (stereo unspecified)	?	?	17
CC(C)CCn1c(COc2ccccc2)n[nH]c1=S	-11%	.	.
COC(=O)C1=C(C(=O)OC)[C@@H]2N(Cc3ccccc3)c3ccccc3[C@@]23C[C@@H](C(=O)OC)N(S(=O)(=O)c2c(C)noc2C)C3=N1	4%[13.5 µM]	-3%	.
Cc1[nH]ccc(=O)c1OCc1ccccc1	10%	-15%	-111*
SMILES	ALDH1A1 inh	HPGD inh	PNC inhibitor
COC(=O)Cc1c(C)c2c(OCc3nn[nH]n3)cc(C)cc2oc1=O	?	.	37
CCC(c1nnc(SCC(=O)Nc2ccc(Cl)cc2C(F)(F)F)n1C1CCCCC1)N(C)C (stereo unspecified)	-1%	.	17
Cc1nnc(SCc2cccc3ccccc23)n(N)c1=O	6%	-16%	14
CCc1ccc(S(=O)(=O)Nc2cc(SCC(=O)O)c(O)c3ccccc23)cc1	14µM*	.	.
COc1cccc2cc(C(=O)N3CCCCC3C)c(=O)oc12 (stereo unspecified)	-3%	16µM*	138
O=C(CSc1ccc2c(c1)OCCO2)NCCc1ccc(Cl)cc1Cl	-9%	.	?
CN(c1ccc(OCC(=O)N2CCN(c3ccc(F)cc3)CC2)cc1)S(=O)(=O)c1cccs1	-4%	.	.
CC1N(O)C(C)(C)C(c2ccccc2)=[N+]1[O-] (stereo unspecified)	-5%	-17%	39
CCOC(=O)C(CSCC(=O)c1ccc(Cl)cc1)NC(=O)OC(C)(C)C (stereo unspecified)	20µM*	-9%	19
C=CCN1C(=O)C(CC(=O)O)SC1=Nc1cccc([N+](=O)[O-])c1 (stereo unspecified)	14µM*	.	.
O=C(Cc1nc(-c2ccc([N+](=O)[O-])cc2)cs1)Nc1ccccc1	8.9µM*	-19%	-100*
O=c1[nH]c2cc3c(cc2cc1CN(Cc1ccco1)C(=S)NCC1CCCO1)OCCO3 (stereo unspecified)	5%	.	.
Cc1ccc2nc(N3CCOCC3)c(C=O)c(=O)n2c1	25µM*	.	.
CCCCNC(=O)N1CCN(C(=O)c2ccco2)CC1	0%	.	.
COc1cccc(C(=O)N2CCC(O)(c3cccnc3)CC2)c1	1%	.	.
O=C(NCc1n[nH]c(=S)n1-c1ccc(Br)cc1)c1ccc(S(=O)(=O)N2CCOCC2)cc1	-10%	.	.
CCOC(=O)C1CCCN(C2CC(=O)N(c3ccc(C)c(C)c3)C2=O)C1 (stereo unspecified)	10µM*	-4%	?
CCCc1c(OCC(O)COc2ccc3c(=O)cc(C(=O)O)oc3c2CCC)ccc(C(C)=O)c1O (stereo unspecified)	-11%	18µM*	.
COc1ccc(CCN2C(=O)CC(N3CCN(c4ccccn4)CC3)C2=O)cc1OC (stereo unspecified)	25µM*	-12%	12
Cc1nn(C)cc1CN(C)C(=O)c1cc(COc2ccc(F)cc2F)on1	3%	.	.
CC(C)(C)C(=O)NC(=S)Nc1cc(C(F)(F)F)ccc1N1CCOCC1	19µM*	-7%	16
CCOC(=O)C1CCN(C(=O)CSC2=NCCS2)CC1	?	-12%	-28
CCN1CCN(c2nc3sc4c(c3c(=O)n2-c2ccc(OC)cc2)CCCCC4)CC1	10µM*	-14%	38
Cc1ccc(C)c(NC(=S)NNC(=O)c2csc(C)c2C)c1	-9%	-6%	?
CC(C)N(Cc1cc2ccccc2[nH]c1=O)C(=O)c1ccco1	18µM*	.	.
SMILES	ALDH1A1 inh	HPGD inh	PNC inhibitor
COc1cccc2c1C(=O)C=C(C)C2=O	?	-5%	?
CCc1cc2c(SCC(=O)Nc3cc(C)on3)ncnc2s1	11%	.	.
C[C@H]1[C@H]2CC[C@H]3[C@@H]4CC=C5C[C@@H](N(C)C)CC[C@]5(C)[C@H]4CC[C@]23CN1C	7%	-5%	.
COc1ccc(/C=C2\CCC/C(=C\C=N\N(C)C)C2=O)cc1	4µM*	.	.
CC1CN(C(=O)COC(=O)c2ccc(NC(=O)CC#N)cc2)CC(C)O1 (stereo unspecified)	6.3µM*	.	.
COc1ccc2cc(C(=O)COC(=O)COc3ccc4c(C)cc(=O)oc4c3)ccc2c1	?	?	70
N#C/C(=C\c1c[nH]c2ccccc12)C(=O)c1ccc(O)c(O)c1	?	3.5µM*	.
O=C(CN(Cc1ccco1)C(=O)c1ccc(Cl)cc1)Nc1ccc(Cl)c(Cl)c1	?	-10%	17
COc1ccc(-c2cnnc(CCCn3ccnc3-c3ccccc3)n2)cc1	-6%[13.5 µM]	.	.
Cc1cccc(OCCNC(=O)c2cccc(Oc3ccc(C(F)(F)F)cc3[N+](=O)[O-])c2)c1	3%	-13%	12
Cc1ccc(C(=O)ON=C2CCN(S(=O)(=O)c3ccccc3)CC2)cc1	?	-9%	75

Compound activity as filed in PubChem BioAssay.
